The target of assay [1] is Aldehyde dehydrogenase, mitochondrial (Homo sapiens) (UniProt P05091). Nature of the assay: qHTS for Inhibitors of the Aldehyde Dehydrogenase Family (ALDH2) Primary screen (AID 2061308).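 Note: plate controls were vehicle for no effect and reference inhibitor for full effect; nearly all actives have a fitted effect of over 55% in size.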 Background: In qHTS, concentration-response curves come from the screen itself.
Assay [2] deals with Retinaldehyde dehydrogenase 3 (Homo sapiens) (UniProt P47895). Nature of the assay: qHTS for Inhibitors of the Aldehyde Dehydrogenase Family (ALDH1A3) Primary screen (AID 2061315).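 Note: plate controls were DMSO vehicle for no effect and reference inhibitor for full effect.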
Assay [3] is described as follows: BET inhibitor-based combinations targeting novel dependencies in MECOM-rearranged (r) AML: SET-2 cell line (AID 2202231).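 For viability: plate controls were DMSO treated cells for no effect and wells without cells for full effect.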 Note: nearly all actives have a fitted effect of over 35% in size. Note: potency is the fitted concentration of half-maximal effect. The following applies: SET-2 AML cells viability, CellTiter-Glo luminescence, 48 h; viability: stronger effect = lower value, concentration not given here. An outline of the steps:
(§1)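 Viability of cells (500 per well) is scored by luminescent CellTiter-Glo at 48 hr post-dosing. Eleven-point titrations are normalized to DMSO and empty controls and reduced to AUC values.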

Assay [4] can be described thus: BET inhibitor-based combinations targeting novel dependencies in MECOM-rearranged (r) AML: MV-4-11 cell line (AID 2202233). Note: nearly all actives have a fitted effect of over 45% in size. Note: potency is the fitted concentration of half-maximal effect. In a few lines:
(§2)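 Using pin-tool transfer, drugs were added in 11 doses to cells (500/well), incubated 48 hr, and assessed with CellTiter-Glo. Z-AUC is a mean-centring transformation applied separately to each screened line.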

Assay [5] can be described thus: BET inhibitor-based combinations targeting novel dependencies in MECOM-rearranged (r) AML: HNT-34 cell line (AID 2202234). Note: nearly all actives have a fitted effect of over 35% in size. Note: potency is the fitted concentration of half-maximal effect. In a few lines:
as §2

The nature of assay [6]: BET inhibitor-based combinations targeting novel dependencies in MECOM-rearranged (r) AML: UCSD-AML1 cell line (AID 2202235). Note: nearly all actives have a fitted effect of over 40% in size. Note: potency is the fitted concentration of half-maximal effect. In a few lines:
as §2

Assay [7] can be described thus: BET inhibitor-based combinations targeting novel dependencies in MECOM-rearranged (r) AML: AML-191 cell line (AID 2202236; note: nearly all actives have a fitted effect of over 35% in size; note: potency is the fitted concentration of half-maximal effect). An outline of the steps: as §1
A short description of assay [8]: BET inhibitor-based combinations targeting novel dependencies in MECOM-rearranged (r) AML: AML-194 cell line (AID 2202237; note: nearly all actives have a fitted effect of over 40% in size; note: potency is the fitted concentration of half-maximal effect). An outline of the steps: as §1
Assay [9] can be described thus: BET inhibitor-based combinations targeting novel dependencies in MECOM-rearranged (r) AML: OCI-AML3 cell line (AID 2202232). Note: nearly all actives have a fitted effect of over 35% in size. Note: potency is the fitted concentration of half-maximal effect. The following applies: Potency: OCI-AML3 viability. An outline of the steps: as §1
In assay [10] the target is Aldehyde dehydrogenase 1A1 (Homo sapiens) (UniProt P00352). Briefly: qHTS for Inhibitors of the Aldehyde Dehydrogenase Family (ALDH1A1) Confirmatory screens (AID 2061316). Note: potency is the fitted concentration of half-maximal effect; nearly all actives have a fitted effect of over 65% in size.

Structures are written as SMILES. Results filed as inconclusive are left out. Unmarked numbers belong to inactive results. Active and inactive are the calls of the source. Calls come from the whole dose curve; as a rule, active = well fitted curve in the direction sought with a large enough effect; inconclusive = small, poorly fitted or top-dose-only effect, or another doubt; inactive = no such curve, though single readings can be large; an effect the other way counts as inactive or inconclusive.

With `COc1ccc(CNc2nc(N(CCO)CCO)nc3c2ncn3C(C)C)cc1`, the Potency result in assay [1] and in [2] was “inactive” in each case. Also, the Potency was 8.33 µM (active) in [3]; 6.61 µM (active) in assay [4]; 7.42 µM (active) in [5]; 7.42 µM (active) in assay [6]; 3.32 µM (active) in [7]; 5.9 µM (active) in assay [8].
Consider `Cn1cc(-c2c[nH]c3ncnc(N4CCOCC4)c23)cn1`, for which the Potency entry in assay [1], in [2], in assay [6] and in [8] was “inactive” throughout. Besides, the viability in assay [3] is 112%. The Potency in assay [4] was 11.8 µM (active); in assay [7] it was 20.9 µM (active).
For `CC(C)CCNC(=O)[C@H](CC(C)C)NC(=O)[C@H]1O[C@@H]1C(=O)O`, the Potency entry in assay [1] and in assay [2] was “inactive” in each case.
Take `C[C@]12CC[C@@H]3c4ccc(O[C@@H]5O[C@H](C(=O)O)[C@@H](O)[C@H](O)[C@H]5O)cc4CC[C@H]3[C@@H]1CCC2=O`: the Potency entry in assay [1] and in [2] was “inactive” throughout.
In the case of `CCCNC(=O)Nc1ccc(Oc2ncnc3cc(OC)c(OC)cc23)cc1Cl`, the Potency result in assay [1], in assay [2], in [9], in assay [5], in assay [6] and in assay [7] was “inactive” throughout. Further, the Potency entry in assay [8] was “inactive”. The viability in assay [3] is 92.8%.
As to `CCCC(CCC)C(=O)Nc1ccn([C@@H]2O[C@H](CO)[C@@H](O)C2(F)F)c(=O)n1`, the Potency entry in [1] and in assay [2] was “inactive” in each case. In addition, the Potency in assay [3] is 3.72 µM (active); in [9], 0.934 µM (active); in assay [4], 1.05 µM (active); in assay [5] it was 4.68 µM (active); in [6], 4.17 µM (active); in assay [7], 2.35 µM (active). In addition, in assay [8], the Potency is 2.63 µM (active).
`C[C@H](O)[C@H](O)[C@H]1CNc2nc(N)[nH]c(=O)c2N1`: the Potency entry in [1] and in assay [2] was “inactive” each time. Besides, in [10], the Potency was 12.7 µM (active).
For `C=C(C)[C@@H]1CC[C@]2(C)CC[C@]3(C)[C@H](CC[C@@H]4[C@@]5(C)CC[C@@H](O)C(C)(C)[C@@H]5CC[C@]43C)[C@@H]12`, the Potency result in assay [1] and in [2] was “inactive” in each case.
Take `CC(C)c1noc(N2CCC(COc3ccc(-c4ccc(S(C)(=O)=O)cc4)nc3)CC2)n1`: the Potency entry in [1], in assay [2], in assay [5], in [6] and in [8] was “inactive” each time. In addition, the Potency is 4.68 µM (active) in [9] and 2.35 µM (active) in [4].
For the compound `c1cc(-c2cnn3cc(-c4ccc(N5CCNCC5)cc4)cnc23)c2cccnc2c1`, the Potency entry in [1] and in assay [2] was “inactive” each time. Also, the Potency in [3] is 5.25 µM (active); in assay [9] it was 16.6 µM (active); in assay [4], 3.32 µM (active); in [5], 11.8 µM (active); in assay [6], 8.33 µM (active); in assay [7], 4.68 µM (active). The Potency in assay [8] was 2.95 µM (active).
`Cn1c(=O)n(-c2ccc(C(C)(C)C#N)cc2)c2c3cc(-c4cnc5ccccc5c4)ccc3ncc21`: the Potency result in assay [1] and in assay [2] was “inactive” each time. Moreover, the Potency in [3] was 0.17 µM (active); in assay [9], 0.241 µM (active); in assay [4], 0.17 µM (active); in assay [5], 0.135 µM (active); in assay [6], 0.0428 µM (active); in assay [7], 0.0428 µM (active).
`COc1ccc([C@H]2Cc3cccc(O)c3C(=O)O2)cc1`: the Potency result in [1] and in assay [2] was “inactive” each time.
For the compound `CC(=O)C1=C(O)C=C2Oc3c(C(C)=O)c(O)c(C)c(O)c3[C@]2(C)C1=O`, the Potency result in assay [1] and in [2] was “inactive” in each case.
Regarding `N#CN1CCC[C@@H](n2nc(-c3ccc(Oc4ccc(F)cc4F)cc3)c(C(N)=O)c2N)C1`, the Potency result in [1], in assay [2] and in assay [8] was “inactive” each time. In addition, in assay [3], the viability was 107%. Besides, the Potency in assay [9] was 10.5 µM (active).
In the case of `CNC[C@H](O)[C@@H](O)[C@H](O)[C@H](O)CO`, the viability in [3] was 121%. In addition, the Potency result in [9], in assay [4], in assay [5], in [6], in [7] and in assay [8] was “inactive” in each case.
As for `COc1ccc(CC2=NN3C([C@@H](CCc4ccccc4)[C@@H](C)O)=NC(C)C3C(=O)N2)cc1OC` (stereo partly specified), in [3], the viability is 101%. Moreover, in assay [9], the Potency was 7.42 µM (active). For the same compound, the Potency result in [6] and in [8] was “inactive” throughout.
`OC[C@@H](O)[C@@H](O)[C@H](O)[C@@H](O)CO`: the viability in assay [3] was 117%. Moreover, the Potency result in assay [4], in assay [5], in [7] and in assay [8] was “inactive” throughout.
Consider `CN[C@@H]1CN(c2ccc3c(=O)c(C(=O)O)cn(-c4nccs4)c3n2)C[C@@H]1OC`, for which the Potency was 3.23 µM (active) in [3]; 1.15 µM (active) in assay [9]; 0.323 µM (active) in [4]; 1.15 µM (active) in assay [5]; 1.82 µM (active) in [7]; 1.29 µM (active) in [8].
In the case of `CCOCC(O)COc1ccc(NC(=O)CC[S+](C)C)cc1` (stereo unspecified), the viability in [3] is 62.2%. The Potency entry in assay [9], in assay [4], in assay [5], in [6], in assay [7] and in [8] was “inactive” each time.
In the case of `Nc1ncnc2c1nc(Cl)n2[C@@H]1O[C@H](CO)[C@@H](O)[C@@H]1O`, the Potency in assay [3] was 11.8 µM (active); in assay [9] it was 13.2 µM (active); in assay [4], 5.25 µM (active); in [5], 2.95 µM (active); in assay [6], 5.9 µM (active); in [7], 3.72 µM (active). The Potency in assay [8] is 2.63 µM (active).
For the compound `Cc1cc(C2CCCCC2)n(O)c(=O)c1`, the Potency in assay [9] was 10.5 µM (active); in assay [4], 4.17 µM (active); in [5] it was 10.5 µM (active); in assay [6], 16.6 µM (active); in assay [7], 11.8 µM (active); in assay [8], 10.5 µM (active).

In general, viability refers to a read-out of living cells in per cent, often relative to untreated cells.

The values are drawn from PubChem BioAssay (NCATS).
